# Compound activity deposited in PubChem BioAssay by National Center for Advancing Translational Sciences (NCATS).
# Shown are actives, neighbours in structure and some others; about 12% of the full set was active somewhere.
# L3MBTL1 inh – inhibitors of human L3MBTL1; Q9Y468; AlphaScreen L3MBTL1–H3K9me1 peptide binding; Potency, µM (highest dose often 57.1 µM), for inactives: top-dose activity, negative = inhibition, actives largely listed as inhibitors; 230,000 tested, 0.66% active; AID 485360; further: on the % scale 0 is the no-effect control and ±100 the full control effect; nearly all actives have a fitted effect of over 60% in size
#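 First, the protein-peptide complex forms for 30 min at room temperature (L3MBTL1 50 nM, biotinylated H3K9me1 peptide 75 nM). Next, compounds are pin-transferred and incubated 30 min. Finally, AlphaScreen beads are added and read after 30 min.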
# G9a block – G9a (human) methyltransferase inhibition; AID 504332; G9a H3K9 monomethylation, AlphaScreen, 2 h; 350,000 tested, 8.8% active; Q96KQ7; Potency, µM (series often up to 102 µM), inactives show top-dose activity, negative = inhibition, actives largely listed as inhibitors; further: on the % scale 0 is the no-effect control and ±100 the full control effect; nearly all actives have a fitted effect of over 75% in size
#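 G9a (20 nM) preincubated 15 min RT with compounds, then 500 nM biotinylated H3K9 peptide and 20 uM SAM added; 2 h RT reaction. Monomethyl-H3K9 product detected by AlphaScreen with anti-H3K9me1 antibody, streptavidin donor and anti-rabbit IgG acceptor beads.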
# Sfp PPTase inh – inhibitors of Bacillus subtilis Sfp phosphopantetheinyl transferase | Potency, µM, for inactives: largest response in the series, negative = inhibition, hits mostly inhibitors | Q9F4F7 | Biochemical Sfp PPTase activity, qHTS | AID 1490 | 310,000 tested, 3.5% active;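 further: the enzyme is Sfp with the accession as filed and its product quenches rhodamine fluorescence; 0% = enzyme reaction without inhibitor and -100% = no enzyme wells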
#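 Fluorescence-quenching assay with 15 nM Sfp, 5 uM rhodamine-CoA and 12.5 uM BHQ-2-labelled ybbR peptide in pH 7.6 Hepes/MgCl2 buffer. Enzyme was pre-incubated with compound for 15 min at room temperature. Rate was taken from the 30-min fluorescence change (525/598 nm).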
# HP1b chromo inh – HP1-beta chromodomain-methylated histone interaction inhibition; 390,000 tested, 0.56% active; P83916; AlphaScreen HP1-beta / biotin-H3K9me3 peptide binding; Potency, µM (titrated, usually from 114 µM), for the others: top-dose activity change, negative = inhibition, most hits filed as inhibitors; further: nearly all actives have a fitted effect of over 70% in size
#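 AlphaScreen: HP1-beta (50 nM) preformed 30 min with biotin-H3(1-18)K9me3 peptide (50 nM) in PBS pH 7.4, 0.01% Tween-20. Compound added for 30 min at RT, then streptavidin donor/nickel chelate acceptor beads (10 ug/mL) for 30 min.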
# JMJD2A Tudor – inhibitors of human JMJD2A Tudor domain; Potency, µM (highest dose often 114 µM), for inactives: top-dose activity change, negative = inhibition, hits mostly inhibitors; AID 504339; AlphaScreen JMJD2A-Tudor / H3K4me3 peptide binding; O75164; 390,000 tested, 4.4% active; further: on the % scale 0 is the no-effect control and ±100 the full control effect; nearly all actives have a fitted effect of over 50% in size
# BAZ2B inh – blocks human BAZ2B; Q9UIF8; AlphaScreen BAZ2B-H3K14Ac peptide displacement; Potency, µM (series often up to 114 µM), without a hit: at the highest dose activity change, negative = inhibition, hits mostly inhibitors; 360,000 tested, 4.4% active; AID 504333; further: on the % scale 0 is the no-effect control and ±100 the full control effect; nearly all actives have a fitted effect of over 60% in size
#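 BAZ2B (50 nM) with biotin-H3(5-23)K14Ac peptide (50 nM) in PBS pH 7.4, 0.01% Tween-20, preformed 30 min, then compound 30 min at room temperature; top concentration 110uM. AlphaScreen streptavidin donor/nickel chelate acceptor beads (10 ug/mL final), 20 min dark, signal read.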
# Numbers without * were called inactive; u = inconclusive; x = no result given; [ ] = remark or other dose. The call rests on the fitted dose curve; in most records, active means well fitted curve in the direction sought with a large enough effect; inconclusive means small, poorly fitted or top-dose-only effect, or another doubt; inactive means no such curve, though single readings can be large; an effect the other way counts as inactive or inconclusive. Potency means the concentration at half of the fitted maximal effect.
SMILES,L3MBTL1 inh,G9a block,Sfp PPTase inh,HP1b chromo inh,JMJD2A Tudor,BAZ2B inh
Cc1ccc(NC(=S)c2nc3ccccc3[nH]2)c(C)c1,u,u,-1%,u,u,28µM*
CCCn1c(N/N=C\C=C\c2ccccc2)nc2c1c(=O)[nH]c(=O)n2C,-5%,-44%,-24%,-4%,-29%,x
Cc1ccc(/C=C/C(=O)Nc2ccccc2C(N)=O)o1,x,10µM*,x,5%,-18%,-2%[57.1 µM]
COc1ccccc1NS(=O)(=O)c1cc(NC(=O)Nc2cccc(C)c2)ccc1N1CCCCC1,-8%,25µM*,-15%,u,-24%,-3%
O=C(CSc1cccc2cccnc12)Nc1cccc(S(=O)(=O)N2CCOCC2)c1,4%,u,6%,28%,-15%,-9%
O=C(Nc1c(C(=O)c2ccccc2)oc2ccccc12)c1ccc(F)cc1,x,10%[59 µM],x,18%,-3%,2%
CO/N=C/c1ccc(N2CCN(C(=O)c3cccc(C(F)(F)F)c3)CC2)c([N+](=O)[O-])c1,-30%,u,13%,-29%,u,u
O=C(CN1CCCc2ccccc21)NCc1ccccc1Cl,-14%,45µM*,0%,1%,-36%,-39%
CSc1nc(-c2ccccc2)nn1C(=O)c1ccccc1,4%,102%,-18%,333%,159%,3%
Cc1ccc(C2/C(=C(/O)c3cnn(-c4ccccc4)c3C)C(=O)C(=O)N2CCCN2CCOCC2)o1 (stereo unspecified),x,10%[12.7 µM],-17%,x,x,79µM*
COc1ccc(-c2c(C(=O)O)nc3ccccc3c2C(=O)O)cc1,11%,u,-5%,2%,25µM*,-28%
COCCNC(=O)c1ccc(Cn2c(SCC(=O)NC(C)C)nc3ccccc3c2=O)cc1,x,17%[59 µM],x,13%[57 µM],-11%,-2%
CCCCC/C=C\C/C=C\CCCCCCCCCC(=O)NCCCC(=O)O,x,x,27%,x,x,x
CO/N=C/c1ccc(N2CCN(C(=O)c3ccc(Cl)cc3Cl)CC2)c([N+](=O)[O-])c1,-24%,20µM*,4%,-39%,u,u
CC(C)C[C@@H](CNCC(=O)[C@H](CC(C)C)NC(=O)c1[nH]cnc1C(=O)N[C@@H](C)CN)NC(=O)c1nc[nH]c1C(=O)N[C@@H](Cc1ccccc1)C(=O)O,x,x,x,35%,-29%,x
COc1ccc(-c2cnnc(N/N=C/c3ccc(O)cc3)n2)cc1,0%,2%,5%,30%,-7%[11.4 µM],-13%
CCOc1ccc2c(c1)[nH]c(=S)n2C,4%,7.9µM*,18µM*,-34%,56µM*,-15%
COc1ccc(OCc2ccc(-c3nc(C#N)c(NCc4ccc(F)cc4)o3)o2)cc1,x,4µM*,x,-12%,u,u
COc1ccc(NCc2cc3ccccc3[nH]c2=O)cc1,-6%,50µM*,7%,-9%,u,u
Cc1nn(C)cc1CN(C)C(=O)c1ccc(OC2CCN(Cc3ccccn3)CC2)cc1,x,u,-13%,29%,56µM*,u
CCNc1nc(N)nc(Oc2ccc(OCC(=O)OC)nn2)n1,x,-27%[59 µM],x,21%,-10%,-1%
CCCCNc1sc(S(=O)(=O)CCC)nc1S(=O)(=O)c1ccc(C)cc1,x,-3%[59 µM],x,55%,-12%,4%
COc1cccc(S(=O)(=O)NCc2ccc(C(=O)NCc3ccco3)cc2)c1,-11%,45µM*,u,-5%,-33%,-8%
COc1cccc(-c2cc3c(=O)n(-c4ccccc4)c(=S)[nH]c3s2)c1,2%,u,-3%,23%,-35%,9%
C#CCOCCOCCOCCNc1nc(N2CCN(C(=O)[C@H](CC(N)=O)n3cc(C(N)[C@H](C)CC)nn3)CC2)nc(N2CCN(C(=O)[C@H](CC(N)=O)n3cc(C(N)[C@@H](C)CC)nn3)CC2)n1 (stereo partly specified),-8%,x,x,33%,22µM*,x
O=C(CN1CCCc2ccccc21)N/N=C/c1ccccc1,-18%,45µM*,16%,7%,-32%,u
